Results on 13 molecules are retold here after PubChem BioAssay.

The subject of assay [1] is Human papillomavirus type 1a protein E7 (residues 44-93). The assay is described as follows: small molecules binding HPV E7 44-93 – biochemical, small-molecule microarray, residues 44-93, 635 nm fluorescence, primary screen (AID 1108).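 Further: E7 fragment applied at 1 µg/mL in TBST for 1 h at 4 C; score combines spot fluorescence with its signal to noise ratio.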 The settings on record: fluorescence 635 nm, higher = more signal.
Assay [2] is described as follows: hepatitis C replication reporter changes, two-sided – Huh7 cells, luciferase reporter, HCV replication inhibitor project, primary screen (AID 1109).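 Further: huh7 hepatoma cells harbouring a luciferase neomycin HCV replicon reporter; luciferase luminescence as measure of HCV replicon replication; test concentration not given here.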 The settings on record: Huh7 HCV replicon luciferase reporter, 48 h; higher = more signal.
For assay [3], the target named is Left-right determination factor 2 (Homo sapiens) (UniProt O00292). Briefly: small molecules binding LEFTY2 protein – biochemical, small-molecule microarray, 635 nm fluorescence scan, primary screen (AID 1110). The settings on record: higher = more signal.
Sequence of Left-right determination factor 2 (Homo sapiens) (O00292 whole entry, looked up): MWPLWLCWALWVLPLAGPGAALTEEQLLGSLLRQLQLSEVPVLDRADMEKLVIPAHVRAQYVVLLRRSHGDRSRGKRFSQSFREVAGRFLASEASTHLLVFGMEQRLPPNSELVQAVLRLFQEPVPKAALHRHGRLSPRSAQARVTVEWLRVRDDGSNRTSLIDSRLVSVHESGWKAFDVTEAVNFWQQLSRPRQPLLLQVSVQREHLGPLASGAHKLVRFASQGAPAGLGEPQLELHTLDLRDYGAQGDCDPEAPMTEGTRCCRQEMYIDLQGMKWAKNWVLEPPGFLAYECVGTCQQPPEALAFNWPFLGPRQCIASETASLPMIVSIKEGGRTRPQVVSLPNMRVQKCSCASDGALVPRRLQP
The target of assay [4] is Calmodulin-1 (Homo sapiens) (UniProt P0DP23). The assay is described as follows: small molecules binding calmodulin-1 with EGTA – biochemical, small-molecule microarray, Cy5-labelled CALM1, profiling panel (AID 1111).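 Further: labelled calmodulin applied in Tris saline Tween buffer holding calcium plus EGTA and DTT.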 Conditions: Cy5-CALM1 binding fluorescence, higher = more signal.
The target is the same in assay [5]. The assay is described as follows: small molecules binding Ca-loaded calmodulin-1 – biochemical, small-molecule microarray, Cy5-labelled CALM1, plus calcium, artefact control for SMM control-protein annotation, profiling panel (AID 1112).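 Further: score merges spot fluorescence with signal to noise from triplicate slides.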 Conditions: Cy5-CALM1 binding fluorescence, higher = more signal.
Assay [6] can be described thus: probe aWnt5a binding to arrayed compounds – biochemical, biotinylated probe, 635/667 nm fluorescence, primary screen (AID 1113).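 Further: score merges 667 nm fluorescence intensity with signal-to-noise per printed feature.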 Conditions: small-molecule microarray, higher = more signal.
Assay [7] is described as follows: probe aShh binding to arrayed compounds – biochemical, biotinylated probe, 635/667 nm fluorescence, primary screen (AID 1114).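 Further: probe is biotin-labelled aShh protein from a stem cell growth factor screen; measures binding of labelled protein to compounds printed on the slide; score merges feature fluorescence at 667 nm with signal-to-noise.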 The settings on record: small-molecule microarray, higher = more signal.
Assay [8] in a line: probe aNog binding to arrayed compounds – biochemical, biotinylated probe, 635/667 nm fluorescence, primary screen (AID 1115).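 Further: probe is biotinylated aNog protein used at 0.15 µg/mL for 1 h at 4 C; z-score combines 667 nm fluorescence of each spot with its signal to noise.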 The settings on record: small-molecule microarray, higher = more signal.
Assay [9] addresses Torsin-1A-interacting protein 1 (Homo sapiens) (UniProt Q5JTV8). Briefly: compound microarray binding of lysate hLAP1 – cell lysate, small-molecule microarray, COS7 lysate, 635/667 nm fluorescence, primary screen (AID 1116). The settings on record: 635 nm fluorescence, higher = more signal.
Assay [10] concerns the target Alpha-bungarotoxin (Bungarus multicinctus) (UniProt P60615). Briefly: compounds binding labelled alpha-BTX control protein – biochemical, small-molecule microarray, Alexa647 label, 635/667 nm fluorescence, artefact control for SMM control protein annotation, profiling panel (AID 1117). Conditions: alpha-BTX-A647 binding fluorescence, higher = more signal.

Sequence of Alpha-bungarotoxin (Bungarus multicinctus) (P60615 whole entry, looked up): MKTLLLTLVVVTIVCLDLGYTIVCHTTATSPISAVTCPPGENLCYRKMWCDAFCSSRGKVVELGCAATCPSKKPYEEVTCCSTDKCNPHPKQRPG
Sequence of Torsin-1A-interacting protein 1 (Homo sapiens) (Q5JTV8 whole entry, looked up): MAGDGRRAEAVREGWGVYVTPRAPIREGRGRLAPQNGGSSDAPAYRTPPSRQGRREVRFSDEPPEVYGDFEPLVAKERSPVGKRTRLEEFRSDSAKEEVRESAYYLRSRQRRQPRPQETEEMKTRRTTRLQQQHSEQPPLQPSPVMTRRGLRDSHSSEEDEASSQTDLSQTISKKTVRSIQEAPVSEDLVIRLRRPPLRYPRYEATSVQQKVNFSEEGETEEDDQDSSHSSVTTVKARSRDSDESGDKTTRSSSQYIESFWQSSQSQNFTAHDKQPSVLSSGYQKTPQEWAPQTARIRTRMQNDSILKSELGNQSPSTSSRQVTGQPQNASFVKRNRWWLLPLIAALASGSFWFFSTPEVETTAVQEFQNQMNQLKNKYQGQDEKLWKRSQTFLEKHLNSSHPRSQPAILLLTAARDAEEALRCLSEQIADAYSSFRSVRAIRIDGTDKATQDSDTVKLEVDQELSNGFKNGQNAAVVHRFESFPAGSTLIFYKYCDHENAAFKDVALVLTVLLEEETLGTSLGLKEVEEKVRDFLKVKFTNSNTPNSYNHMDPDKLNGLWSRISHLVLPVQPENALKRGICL

For the molecule `COc1ccc(O[C@H]2C=C[C@@H](c3ccccc3)O[C@@H]2CON=C(C)C)cc1`, the composite z-score in assay [1] was -0.336; in assay [3], 0.317; in [4], 0.0047; in assay [5] it was 0.495; in assay [6] it was 0.0761; in [7], 0.318. Moreover, the composite z-score is 0.118 in [8], 0.314 in [9] and 0.724 in assay [10]. In addition, the z-score in [2] is -0.75.

With `CC(CCN1CCc2nc(-c3ccccc3)c(-c3ccccc3)cc2C1)=NOC[C@@H](O)COCc1ccco1`, the composite z-score in assay [1] was 0.58; in [3], 0.718; in assay [4], -0.216; in [5], -0.625; in assay [6], -0.0346; in assay [7], 0.0048. Besides, the composite z-score in assay [8] is -0.0524; in [9] it was 0.323; in assay [10] it was 0.365. For the same molecule, in [2], the z-score is -1.11.

As to `O=C1C[C@@H](O)[C@@H](O)[C@@H]2[C@@H]3C(=O)N(c4cccc(Oc5ccccc5)c4)C(=O)[C@@H]3CC[C@H]12`, the composite z-score in [1] was -0.252; in assay [3], 0.43; in [4], 0.118; in assay [5], -0.294; in assay [6], -0.128; in assay [7] it was -0.366. For the same molecule, the composite z-score in assay [8] is -0.341; in [9] it was 0.132; in assay [10], 0.62. The z-score in [2] is 0.33.

On to `COC(=O)[C@H]1[C@@H](O)[C@@]2(O)c3ccccc3O[C@@]2(c2ccccc2)[C@@H]1c1ccccc1`, for which the composite z-score in assay [1] was -0.673; in [3], 0.401; in [4] it was -0.449; in assay [5] it was -0.336; in [6] it was -0.156; in [7] it was 0.0815. Also, the composite z-score in assay [8] is -0.136; in assay [9] it was 0.096; in assay [10], -0.516. The z-score in assay [2] was -0.1.

For `COc1cccc([C@H]2Oc3ccc(OC)cc3C(=NO[C@@H]3O[C@H](COC(C)=O)[C@@H](OC(C)=O)[C@H](OC(C)=O)[C@H]3OC(C)=O)[C@@H]2O)c1`, the composite z-score in assay [1] is 0.104; in assay [3], 0.507; in assay [4], -0.446; in assay [5], -0.552; in assay [6], 0.0206; in [7], 0.137. In addition, the composite z-score in assay [8] was 0.124; in assay [9], -0.178; in assay [10], -0.275. The same molecule came in with a z-score in assay [2] of -1.12.

For the molecule `COC(=O)[C@H](C)NC(=O)CCC1CC(OC(=O)NCc2ccc3c(c2)OCO3)CC2(CCCC(COC(=O)NCC(c3ccccc3)c3ccccc3)O2)O1` (stereo not given in full), the composite z-score in [1] was 1.42; in [3], 0.739; in [4] it was 0.869; in assay [5] it was -0.663; in [6], -0.0037; in assay [7] it was -0.229. The composite z-score in [8] was -0.11; in assay [9], 0.587; in assay [10], 1.04. The z-score in [2] was 0.327.

With `C=CC1=C[C@H](O)[C@@H]2O[C@@H]2C12OCCCO2`, the composite z-score was 0.304 in assay [1]; 0.152 in assay [3]; -0.396 in assay [4]; -1.05 in assay [5]; -0.105 in [6]; -0.381 in assay [7]. For the same molecule, the composite z-score was -0.165 in assay [8], 0.169 in assay [9] and 0.43 in [10]. The z-score in assay [2] is -0.876.

On to `O=C1CCCC=C1C(O)CCCCBr` (stereo not given), for which the composite z-score in assay [1] was 0.619; in assay [3] it was -0.0175; in assay [4], 1.35; in [5], 0.403; in assay [6], -0.124; in assay [7], 0.191. Further, the composite z-score in assay [8] is -0.438; in [9], 0.293; in [10], 2.09. The same molecule came in with a z-score in [2] of -4.22.

As for `COCCNC(=O)OCC1CCCC2(CC(OC(=O)NCc3ccc4c(c3)OCO4)CC(CCC(=O)N[C@@H](C)C(=O)OC)O2)O1` (stereo not given in full), the composite z-score is 0.953 in assay [1]; 0.65 in assay [3]; 0.332 in assay [4]; -0.431 in assay [5]; -0.0819 in assay [6]; -0.0553 in assay [7]. Further, the composite z-score in [8] is -0.0645; in [9], 0.376; in assay [10] it was 0.804. The molecule further yielded a z-score in assay [2] of -1.26.

Regarding `CC(C)(C)N1C(=O)[C@H]2[C@H]3[C@H](O)C=CC(=O)[C@@H]3CC[C@H]2C1=O`, the composite z-score in [1] was 0.264; in assay [3], 0.296; in [4] it was 0.0361; in assay [5], -0.586; in assay [6], -0.13; in assay [7], 0.0121. Also, the composite z-score in [8] is 0.0637; in assay [9] it was -0.288; in assay [10], 0.0991. For the same molecule, the z-score in assay [2] turned out to be 0.133.

For `C[C@@H]1NC(=O)[C@@H](C)COC(=O)[C@H](C)NC(=O)[C@@H](C)COC1=O`, the composite z-score is 1.08 in [1]; 0.737 in assay [3]; -0.152 in assay [4]; -0.521 in assay [5]; -0.12 in [6]; -0.243 in assay [7]. In addition, the results for the composite z-score in [8], in [9] and in assay [10] were 0.0209, -0.143 and 0.144, respectively. Besides, the z-score in assay [2] is 0.0151.

Regarding `C[C@H](ON=C1[C@H]2CCn3c(=O)n(-c4ccccc4)c(=O)n3[C@H]2[C@H](O)[C@@H]2O[C@H]12)c1cn([C@H](CO)Cc2ccccc2)nn1`, the composite z-score in [1] was 0.345; in assay [3], 0.605; in [4], 1.15; in [5], -0.444; in [6] it was -0.0179; in [7], -0.195. Further, the composite z-score is 0.0637 in assay [8], -0.168 in [9] and 0.104 in assay [10]. Further, the z-score in assay [2] is -2.91.

On to `CC1O[C@H]2C3=C(C(=O)[C@@H]4O[C@@H]4[C@H]3O)[C@@H]1C1[C@@H](C)OC=C3[C@H](O)C4O[C@@H]4C(=NOCc4ccccc4)[C@]312` (stereo not given in full), for which the composite z-score is -0.768 in assay [1]; 0.18 in assay [3]; -0.472 in [4]; -0.177 in assay [5]; -0.0519 in assay [6]; 0.225 in [7]. Moreover, the composite z-score in [8] is -0.347; in assay [9] it was -0.192; in assay [10] it was -0.725. In assay [2], this molecule had a z-score of -3.71.
